PubChem BioAssay (NCI)
Several values for one entry are separate records, joined by “and”; a condition that tells them apart may be missing. Equal values may be shown once. About 79,000 compounds went through this panel and 15% of them were active in at least one assay; those are over-represented in the sample as a whole. More than one record can exist for a structure, and the calls need not agree. Activity calls are given as the source filed them. Rule as the data show it: active = growth inhibition above about 70%; inactive = the rest.

How the values were obtained:
[1] = NCI Yeast Anticancer Drug Screen. Data for the rad50 strain (AID 155);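 also: 0% = growth of vehicle-only cultures of the same strain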; conditions: S. cerevisiae rad50 strain growth inhibition, stronger effect = higher value
Outline: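 Growth of the mutant yeast was measured after compound exposure and referenced to vehicle-treated cultures.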

[2] = NCI Yeast Anticancer Drug Screen. Data for the mec2-1 strain (AID 157); conditions: S. cerevisiae mec2-1 strain, stronger effect = higher value
Outline: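 Readout is yeast growth inhibition, normalised to vehicle-treated controls, in the mec2-1 strain exposed to compound.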

[3] = NCI Yeast Anticancer Drug Screen. Data for the sgs1 mgt1 strain (AID 161);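 also: 0% = growth of cultures given vehicle only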; conditions: S. cerevisiae sgs1 mgt1 strain, stronger effect = higher value
Outline: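 This yeast growth screen uses a strain with defined DNA-repair lesions; compound-treated growth is compared with vehicle-treated growth.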

[4] = NCI Yeast Anticancer Drug Screen. Data for the cln2 rad14 strain (AID 165);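 also: 0% = growth equal to vehicle treated cultures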; conditions: S. cerevisiae cln2 rad14 strain, stronger effect = higher value
Outline: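 Relative to vehicle controls, growth inhibition of compound-treated cln2 rad14 yeast was recorded.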

[5] = NCI Yeast Anticancer Drug Screen. Data for the bub3 strain (AID 167); conditions: S. cerevisiae bub3 mutant strain, stronger effect = higher value
Outline: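 Whole-cell yeast assay. The mutant strain was incubated with compounds, and growth inhibition was determined by comparison with vehicle-treated cells.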

[6] = NCI Yeast Anticancer Drug Screen. Data for the mlh1 rad18 strain (AID 175); conditions: S. cerevisiae mlh1 rad18 strain growth inhibition, stronger effect = higher value
Outline: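 Test agents were incubated with a yeast strain of defined genotype (DNA damage repair defect). Inhibition of growth was derived by comparison with vehicle-exposed cultures.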

[7] = at 5.0 µM (retest, dose inferred, filed as 0.5)
[8] = at 50.0 µM (retest, dose inferred, filed as 5.0)

Row | SMILES | growth inhibition [1, 7] | growth inhibition [1, 8] | growth inhibition ([1]; at 50.0 µM) | growth inhibition [2, 7] | growth inhibition [2, 8] | growth inhibition ([2]; at 50.0 µM) | growth inhibition [3, 7] | growth inhibition [3, 8] | growth inhibition ([3]; at 50.0 µM) | growth inhibition [4, 7] | growth inhibition [4, 8] | growth inhibition ([4]; at 50.0 µM) | growth inhibition [5, 7] | growth inhibition [5, 8] | growth inhibition ([5]; at 50.0 µM) | growth inhibition [6, 7] | growth inhibition [6, 8] | growth inhibition ([6]; at 50.0 µM)
1 | CCCC1CCC(=C2C(=O)CCC2=O)O1 (stereo not drawn) | 6% (inactive) | 21% (inactive) | -4.75% (inactive) and 90.7% (active) | 2% (inactive) | 19% (inactive) | -8.75% (inactive) and 92.2% (active) | 9% (inactive) | 26% (inactive) | -5.55% (inactive) and 92.7% (active) | -2% (inactive) | 8% (inactive) | 0.65% (inactive) and 91.2% (active) | 8% (inactive) | 9% (inactive) | 2.55% (inactive) and 91% (active) | 15% (inactive) | 35% (inactive) | -13.1% (inactive) and 90.8% (active)
2 | Oc1ccc(Cc2ccccc2)cc1 | 1% (inactive) | 14% (inactive) | 63.6% (inactive) | -3% (inactive) | 14% (inactive) | 34% (inactive) | -4% (inactive) | 15% (inactive) | 23.8% (inactive) | -5% (inactive) | -12% (inactive) | -18.6% (inactive) | -2% (inactive) | 6% (inactive) | 42.2% (inactive) | 2% (inactive) | 11% (inactive) | 72.2% (active)
3 | Cn1c2nc3ccccc3c-2cc2ccccc21 | 44% (inactive) | 85% (active) | 84% (active) and 85.2% (active) | 27% (inactive) | 75% (active) | 77.8% (active) and 71.2% (active) | 38% (inactive) | 83% (active) | 70% (inactive) and 68.5% (inactive) | 41% (inactive) | 74% (active) | 60.5% (inactive) and 59.4% (inactive) | 30% (inactive) | 83% (active) | 70.8% (active) and 68.2% (inactive) | 48% (inactive) | 83% (active) | 76.7% (active) and 72.6% (active)
4 | CCCCCCCCOC(=O)c1cc(O)c(O)c(O)c1 | 49% (inactive) | 64% (inactive) | 89.2% (active) | 46% (inactive) | 68% (inactive) | 91.7% (active) | 59% (inactive) | 98% (active) | 93% (active) | 48% (inactive) | 98% (active) | 90% (active) | 70% (active) | 97% (active) | 89.8% (active) | 44% (inactive) | 59% (inactive) | 89.2% (active)
5 | c1ccc(C2=NC(c3ccccc3)=NS(S3=NC(c4ccccc4)=NC(c4ccccc4)=N3)=N2)cc1 (stereo not drawn) | 27% (inactive) | 94% (active) | 74.7% (active) | 5% (inactive) | 98% (active) | 75.2% (active) | 20% (inactive) | 98% (active) | 82.7% (active) | 20% (inactive) | 94% (active) | 43% (inactive) | 30% (inactive) | 97% (active) | 38% (inactive) | 18% (inactive) | 97% (active) | 92.3% (active)
6 | NNc1nc2ccccc2s1 | 14% (inactive) | 34% (inactive) | 1.3% (inactive) and 47.8% (inactive) | 10% (inactive) | 32% (inactive) | -37% (inactive) and 42.6% (inactive) | 2% (inactive) | 38% (inactive) | 4.4% (inactive) and 72.5% (active) | 8% (inactive) | 3% (inactive) | 0.55% (inactive) and 8.6% (inactive) | 19% (inactive) | 45% (inactive) | 9.15% (inactive) and 89.6% (active) | 37% (inactive) | 64% (inactive) | -7.35% (inactive) and 88.2% (active)
7 | Cc1cccc(Cc2ccccc2Cl)c1O | 0% (inactive) | 93% (active) | 83.2% (active) | -1% (inactive) | 93% (active) | 38% (inactive) | 1% (inactive) | 80% (active) | 89.2% (active) | -7% (inactive) | 84% (active) | 98.6% (active) | -1% (inactive) | 82% (active) | 89.8% (active) | -2% (inactive) | 81% (active) | 46.2% (inactive)
8 | OCC1OC(n2cnc3c(=S)nc[nH]c32)C(O)C1O (stereo not drawn) | -3% (inactive) | -13% (inactive) | -0.9% (inactive) and -2.3% (inactive) | -14% (inactive) | -14% (inactive) | 8.35% (inactive) and -13.8% (inactive) | 0% (inactive) | 5% (inactive) | 6.65% (inactive) and -21.8% (inactive) | 20% (inactive) | -7% (inactive) | 24.9% (inactive) and -27% (inactive) | 0% (inactive) | -3% (inactive) | 14.9% (inactive) and -16.9% (inactive) | -13% (inactive) | -14% (inactive) | 3.2% (inactive) and -1.15% (inactive)
9 | [N-]=[N+]=NC(=O)Nc1cccc(C(F)(F)F)c1 | 8% (inactive) | 99% (active) | 99% (active) | -1% (inactive) | 99% (active) | 99% (active) | 2% (inactive) | 99% (active) | 98.5% (active) | -3% (inactive) | 99% (active) | 97.8% (active) | 14% (inactive) | 98% (active) | 98.5% (active) | 8% (inactive) | 98% (active) | 98.8% (active)
10 | Cc1ccc(S(=O)(=O)SC/C=C\CSS(=O)(=O)c2ccc(C)cc2)cc1 | 4% (inactive) and 51% (inactive) | 97% (active) and 95% (active) | 93.3% (active) and 74.7% (active) | 14% (inactive) and -2% (inactive) | 97% (active) | 97% (active) and 5.65% (inactive) | 12% (inactive) and 67% (inactive) | 95% (active) and 97% (active) | 95.8% (active) and 76.7% (active) | 3% (inactive) and 12% (inactive) | 94% (active) | 88.6% (active) and 22.6% (inactive) | 12% (inactive) and 17% (inactive) | 99% (active) and 98% (active) | 96.5% (active) and -3.05% (inactive) | 2% (inactive) and 53% (inactive) | 98% (active) and 95% (active) | 95.9% (active) and 41.2% (inactive)
11 | Cc1ccc(S(=O)(=O)C23C(N=NC2(C)C)C3(C)C)cc1 (stereo not drawn) | 10% (inactive) | 3% (inactive) | -4.7% (inactive) | 4% (inactive) | -3% (inactive) | -10.6% (inactive) | -16% (inactive) | 4% (inactive) | 1.25% (inactive) | 8% (inactive) | 15% (inactive) | -39.9% (inactive) | 15% (inactive) | -2% (inactive) | -45.8% (inactive) | -1% (inactive) | -16% (inactive) | 8.4% (inactive)
12 | COc1ccc(/C=C/C(=O)CCN2CCN(CCC(=O)/C=C/c3ccc(OC)cc3)CC2)cc1 | 16% (inactive) | 99% (active) | 81.7% (active) | -15% (inactive) | 99% (active) | 90.7% (active) | -4% (inactive) | 99% (active) | 90.2% (active) | -20% (inactive) | 99% (active) | 29.9% (inactive) | -59% (inactive) | 99% (active) | 87% (active) | -5% (inactive) | 98% (active) | 91.5% (active)
13 | CSCCC(NS(=O)(=O)Cc1ccccc1)C(=O)NNc1ccccc1 (stereo not drawn) | -4% (inactive) and 18% (inactive) | 44% (inactive) and 71% (active) | 72% (active) and 51.2% (inactive) | 0% (inactive) and 2% (inactive) | 30% (inactive) and 34% (inactive) | 30.7% (inactive) and 41.2% (inactive) | -12% (inactive) and 10% (inactive) | 65% (inactive) and 58% (inactive) | 55.9% (inactive) and 63.3% (inactive) | 14% (inactive) and 5% (inactive) | 44% (inactive) and 60% (inactive) | 56.4% (inactive) and 40.1% (inactive) | 2% (inactive) and 16% (inactive) | 42% (inactive) and 93% (active) | 46.6% (inactive) and 73.8% (active) | 33% (inactive) and 18% (inactive) | 79% (active) and 65% (inactive) | 76.9% (active) and 76.8% (active)
14 | CC(C)CCC[C@@H](C)[C@H]1CC[C@H]2[C@@H]3CC=C4N5CCCN=C5CC[C@]4(C)[C@H]3CC[C@]12C | 2% (inactive) | 98% (active) | 98% (active) | -20% (inactive) | 99% (active) | 98.7% (active) | -15% (inactive) | 89% (active) | 98.5% (active) | 0% (inactive) | 54% (inactive) | 98.2% (active) | 0% (inactive) | 97% (active) | 98.2% (active) | -8% (inactive) | 98% (active) | 97.9% (active)
15 | CCCCCCC(C(=O)OCC)N1C(=O)c2ccccc2S1(=O)=O (stereo not drawn) | -3% (inactive) | 36% (inactive) | 2.55% (inactive) | -5% (inactive) | 10% (inactive) | 21.7% (inactive) | -4% (inactive) | 65% (inactive) | 30.5% (inactive) | -3% (inactive) | 16% (inactive) | 12.2% (inactive) | 10% (inactive) | 55% (inactive) | 88.5% (active) | 5% (inactive) | 36% (inactive) | 61.9% (inactive)
16 | CN1C=c2c3c(ccc2=C2C=CC4C=C5OCOC5=CC4=C21)OCO3 (stereo not drawn) | 48% (inactive) and 33% (inactive) | 97% (active) and 98% (active) | 92% (active) and 91.6% (active) | 32% (inactive) and 11% (inactive) | 98% (active) and 99% (active) | 93.3% (active) and 93% (active) | 56% (inactive) and 13% (inactive) | 98% (active) and 99% (active) | 93% (active) and 92.8% (active) | 37% (inactive) and 11% (inactive) | 98% (active) and 99% (active) | 92% (active) | 74% (active) and 17% (inactive) | 98% (active) and 99% (active) | 92.5% (active) and 91.8% (active) | 63% (inactive) and 30% (inactive) | 97% (active) | 92.5% (active) and 91.7% (active)
